The structures appear in SMILES notation. In all, about 320,000 compounds went through this assay and about 2,100 (0.66%) were called active. About 53% were inconclusive and are not listed. The call rests on the fitted dose curve; in most records, active means well fitted inhibition curve with a large enough effect in the signal ratio, with a control signal flat (not every such curve was filed as active); inconclusive means small, poorly fitted or top-dose-only effect, or effect the other way, or a change in a side signal; inactive means flat fitted curve, though single readings scatter; the % refers to the signal ratio. Many of the other results were omitted from the sample, so actives are more common in it than they were.
Potency means the concentration at half of the fitted maximal effect.

The nature of this assay: qHTS Assay for Lipid Storage Modulators in Drosophila S3 Cells.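 On cell number change: cells counted by Cell Tracker Red CMTPX staining in the red channel.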 The settings on record: BODIPY lipid droplet fluorescence, 18-24 h, cells fed with added oleic acid; cell number change: measured here: cell count max response; series mostly up to 46.1 µM. A digest of the protocol: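 Laser-scanning cytometry quantifies lipid droplet accumulation (500–530 nm total intensity; droplet/cell object ratio) in oleic acid-fed (400 uM added) Drosophila S3 cells treated with a concentration series. 20 uM Triacsin C defined 100% inhibition.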
For orientation: In qHTS, concentration-response curves come from the screen itself.
With `Cc1ccc(C2=NOC(=O)/C2=C\C=C\c2ccccc2)cc1`, the Potency is 4.61 µM (active) and the cell number change is -25.2%.
With `Nc1ccc(-n2nnnc2CN2CCOCC2)cc1`, the Potency result was “inactive” and the cell number change is 0.0095%.
`COc1ccc(C(=O)Nc2ccc3[nH]c(-c4cccc(OC)c4)cc(=O)c3c2)cc1`: the Potency entry is “inactive” and the cell number change came to 4.73%.
The matching figures for `CC(C)NC(=O)c1cc(-n2cnnc2)ccc1Cl`: 25.9 µM (active) and -14.2%.
Turning to `Cc1ccc(S(=O)(=O)N(C)C)cc1NC(=O)c1cncc(Br)c1`, the Potency is 8.2 µM (active) and the cell number change came to -18%.
The matching figures for `COc1ccc(NC(=O)c2oc3ccccc3c2C)cn1`: “inactive” and 13.5%.
The matching figures for `CCOc1cc(CNCCCN2CCOCC2)ccc1OCC(=O)Nc1cccc2ccccc12`: “inactive” and 9%.
For `COc1ccc2c(c1)c1nnc(SCC(=O)NC3CC3)nc1n2C`, the Potency is 1.46 µM (active) and the cell number change was -8.55%.
The matching figures for `C=CCn1c(=O)c(C(=O)Nc2ccccc2O)c(O)c2ccccc21`: “inactive” and 3.13%.
As to `CCOC(=O)N1CCN(C(=O)CSc2ccccc2)CC1`, the Potency entry is “inactive”.
With `O=C(O)C1CCCN1C(=O)Nc1ccc(F)cc1` (stereo not drawn), the Potency was 6.51 µM (active) and the cell number change was 1.35%.
Consider `O=C1ON=C(c2ccccc2)/C1=C/c1ccccc1`, for which the Potency entry was “inactive” and the cell number change is -8.78%.
Turning to `CC(Oc1cc2oc(=O)c3c(c2cc1Cl)CCC3)C(=O)NCCCN1CCCC1=O` (stereo not drawn), the Potency was 1.64 µM (active) and the cell number change was -19.6%.
The matching figures for `O=C1NN(c2ccc(Cl)c(Cl)c2)C(=O)/C1=C/c1cccc(OC(=O)c2cccs2)c1`: 23.1 µM (active) and -11.7%.
The matching figures for `O=C(NC(Cc1ccccc1)C(=O)O)/C(=C/c1ccco1)NC(=O)c1cccc(Br)c1` (stereo not drawn): “inactive” and -18%.
For `CC(=O)NS(=O)(=O)c1ccc(NC(=O)c2cc(-c3ccc(C)cc3)nc3ccccc23)cc1` the same measures were “inactive” and 13.2%.
For the compound `COc1cccc(NC(=O)COC(=O)CCn2c(C)csc2=O)c1`, the Potency entry was “inactive” and the cell number change was found to be -50%.
The matching figures for `O=C(NN=C1CCCC1)c1ccccc1[N+](=O)[O-]`: “inactive” and 7.42%.
The matching figures for `CCN(C(=O)CSc1nnc(Cc2ccccc2F)n1N)C1CCS(=O)(=O)C1` (stereo not drawn): 8.2 µM (active) and -2.07%.
For `Cc1cc2c(cc1S(=O)(=O)Nc1cccc(C)c1C)n(C)c(=O)c(=O)n2C`, the Potency is 9.2 µM (active) and the cell number change was -26.2%.
Take `COc1ccc(CCNc2ncnc3c2c(C)c(C)n3CCO)cc1OC`: the Potency entry is “inactive” and the cell number change came out at -9.63%.
As for `Cc1ccc(NC(=O)CCC(=O)NNS(=O)(=O)c2ccc(Cl)cc2)cc1C`, the Potency result was “inactive” and the cell number change is -13.3%.
The matching figures for `COc1ccc(CNc2nc3ccccc3n2Cc2ccc(Cl)cc2)cc1OC`: “inactive” and -0.354%.
For the compound `COc1ccc2[nH]cc(CCNS(=O)(=O)c3ccc(F)cc3)c2c1`, the Potency entry was “inactive” and the cell number change came out at -14.3%.
For `COc1cc(CN2CCC(Cc3ccccc3)CC2)c([N+](=O)[O-])cc1OC`, the Potency entry was “inactive” and the cell number change was 21.3%.
Turning to `O=Cc1ccc(OCC(=O)Nc2ccccc2-c2ccccc2)cc1`, the Potency result was “inactive” and the cell number change was 18%.
For `O=C(NCC1OCCCN1S(=O)(=O)c1cc(F)ccc1F)C(=O)NC1CCCCCC1` (stereo not drawn) the same measures were 4.61 µM (active) and 3.2%.
The matching figures for `CCCN1CCN(C(=O)C2CCN(c3ncnc4c3nc3n4CCCCC3)CC2)CC1`: “inactive” and -18.8%.
The matching figures for `O=C(O)CCC(=O)Nc1ccc(S(=O)(=O)c2ccc(NC(=O)CCC(=O)O)cc2)cc1`: “inactive” and 14.2%.
On to `N=c1c(S(=O)(=O)c2ccc(Br)cc2)cc2c(=O)n3ccccc3nc2n1C1CCCCC1`, for which the Potency entry was “inactive” and the cell number change is 2.36%.
On to `COc1cccc(-c2cccc(NC(=O)C3CCN(CC4CCOC4)CC3)c2)c1` (stereo not drawn), for which the Potency was 16.4 µM (active) and the cell number change is -23.3%.
Take `CC(=O)c1cccc(N(CC(=O)NC2CCCCC2)C(=O)CNC(=O)c2cccs2)c1`: the Potency result was “inactive” and the cell number change is 16.1%.
With `COc1ccc(NC2CCCN(C(=O)CCOc3ccccc3)C2)cc1` (stereo not drawn), the Potency result was “inactive” and the cell number change was 2.67%.
For the compound `CCCCc1nc(C(N)=O)c2[nH]c(=O)n(-c3ccc(OC)c(OC)c3)c2n1`, the Potency entry is “inactive”.
As for `Cc1ccc(C(=O)NCC(=O)OCC(=O)Nc2ccc(Cl)cn2)cc1`, the Potency was 3.66 µM (active) and the cell number change is -28.4%.
The matching figures for `CCn1nc(NS(=O)(=O)c2ccc(NC(C)=O)cc2)c2cc3ccccc3nc21`: “inactive” and -12.4%.
With `CCc1noc(C)c1C(=O)Nc1ccccc1N1CCOCC1`, the Potency result is “inactive”.
Still for that read-out and setting: to `CCCCNC(=O)/C(C#N)=C/c1cccnc1` belongs 20.6 µM (active).
Turning to `Cc1ccc(/C=C2/SC(=S)N(CCC(=O)N3CCN(C)CC3)C2=O)cc1`, the Potency entry is “inactive” and the cell number change was 1.31%.
In the case of `COc1cc(C2CC(=O)Oc3c(C(CCN4CCN(c5ccccc5)CC4)c4ccc(N(C)C)cc4)c(OC)cc(OC)c32)cc(OC)c1OC` (stereo not drawn), the Potency entry was “inactive” and the cell number change came out at -0.692%.
For `COC(=O)Cc1c(C)nc2nc(NCc3cccc([N+](=O)[O-])c3)[nH]n2c1=O` the same measures were “inactive” and 22.4%.
`CC(C)Oc1ccc(CNC(=O)Cn2c(=O)c3cccn3c3cccnc32)cc1`: the Potency result was “inactive” and the cell number change was determined as -16.2%.
Consider `COc1ccc(C2CC(c3ccccc3)=NN2C(=O)COC(=O)c2cccnc2)cc1` (stereo not drawn), for which the Potency result was “inactive” and the cell number change is -20.7%.
Take `CSc1ccc(-c2nc(CSCC(=O)NCCCN3CCOCC3)c(C)o2)cc1`: the Potency result was “inactive” and the cell number change came to -0.666%.
The matching figures for `CC(NC(=O)CN1CCN(c2ccc(Cl)cc2)CC1)c1ccccc1` (stereo not drawn): “inactive” and -1.82%.
The matching figures for `Cc1c(C(=O)NC(C)C)c(-c2ccccc2)nn1-c1ccccc1`: “inactive” and -7.38%.
On to `CC(=O)c1cc(C(=O)Nc2ccc3ccccc3c2)c(C)o1`, for which the Potency result is “inactive” and the cell number change was 16%.
For `O=C(CN1CCN(c2ccccc2O)CC1)NC(c1ccccc1)c1ccccc1` the same measures were “inactive” and 6.07%.
On to `COc1ccc(C(=O)NCc2nnc(SCC(=O)Nc3cccc(C(F)(F)F)c3)o2)cc1OC`, for which the Potency entry is “inactive” and the cell number change turned out to be 0.944%.
For `COc1ccc(OC)c(N(CC(=O)NCCSC2CCCCC2)S(=O)(=O)c2ccccc2)c1`, the Potency was 14.6 µM (active) and the cell number change is -18.5%.
The matching figures for `CSc1nnc(-c2ccccc2)n1C`: “inactive” and -0.435%.
With `CN(C)Cc1c(C(=O)N/N=C/c2ccccc2OCc2c(F)cccc2Cl)nnn1-c1nonc1N`, the Potency is 4.11 µM (active) and the cell number change was 0.435%.
As to `O=C(NCCN1C(=O)S/C(=C/c2cccnc2)C1=O)c1cccs1`, the Potency is 2.31 µM (active) and the cell number change was -5.78%.
On to `Cn1c(/N=C/c2c[nH]c3ccccc23)nc2ccccc21`, for which the Potency entry is “inactive” and the cell number change was -13.5%.
For `O=C(O)CC(C(=O)Nc1ccc(F)cc1)C1CCCO1` (stereo not drawn) the same measures were “inactive” and -13.3%.
As for `Cc1ccc(CCN=c2c([N+](=O)[O-])nn(-c3ccccc3)n2O)cc1`, the Potency result is “inactive”.
On to `CC(=O)c1cccc(NC(=O)NC2CCCCCCC2)c1`, for which the Potency result is “inactive”.
The same measure, in the same setting: to `CCOc1ncccc1C(=O)OCC(=O)N1CC(=O)Nc2ccccc21` belongs “inactive”.
For the compound `Cc1csc(NC(=O)c2ccc3ccccc3n2)n1`, the Potency entry was “inactive” and the cell number change stood at 7.3%.
As to `N#Cc1ccc(-c2csc(-c3ccno3)n2)cc1`, the Potency entry was “inactive” and the cell number change was 9.9%.
Take `O=C(C1CCC1)N1CCCc2cc(S(=O)(=O)N3CCN(c4ccccc4)CC3)ccc21`: the Potency was 3.26 µM (active) and the cell number change came out at -3.36%.
In the case of `NNC(=O)CNC(=O)c1cccc(Br)c1`, the Potency result was “inactive”.
On to `CC(C)CNC(=O)C(=O)Nc1cc2c3c(c1)CCC(=O)N3CCC2`, for which the Potency result was “inactive”.
`Nc1c(C(=O)c2cccs2)sc2nsc(SCCN3CCCCC3)c12`: the Potency was 13 µM (active) and the cell number change was 11.5%.
On to `O=C(CN1C(=O)NC2(CCc3ccccc32)C1=O)c1ccc(Br)s1` (stereo not drawn), for which the Potency was 4.11 µM (active) and the cell number change is 10.8%.
The matching figures for `COc1ccc(C(C)=O)cc1COC(=O)c1cnc(C)cn1`: “inactive” and 5.96%.
The matching figures for `Oc1ccccc1-c1nc(NCc2ccccc2)c2ccccc2n1`: “inactive” and 2.04%.
Consider `O=C(NCCN1CCOCC1)c1ccncc1`, for which the Potency result was “inactive” and the cell number change was -7.07%.
The matching figures for `COc1ccc(N2CCN(CC(=O)Nc3cc(C)on3)CC2)cc1`: “inactive” and 7.54%.
With `COC(=O)Cn1nc(-c2ccc(C)cc2)c2ccccc2c1=O`, the Potency result is “inactive” and the cell number change is 9.56%.
The matching figures for `Cc1ccc(C(=O)NCc2cccnc2)o1`: “inactive” and -7.92%.
For `COc1cccc(-c2cc(C(=O)N3CCN(Cc4ccc5c(c4)OCO5)CC3)on2)c1` the same measures were “inactive” and 17%.
For `Cc1ccc(OCCOCCn2ccnc2)c(Br)c1` the same measures were “inactive” and -17%.
`Cc1ncoc1C(=O)NCc1ccccc1Cl`: the Potency result is “inactive” and the cell number change was -13.1%.
Regarding `O=C(CN1CCCc2ccccc21)NC(=O)NCc1ccco1`, the Potency entry was “inactive” and the cell number change came to 15.9%.
As to `Cc1cc(C)n2c(SCC#N)nnc2n1`, the Potency result is “inactive”.
As for `CS(=O)(=O)NCCCNc1ccc(C(F)(F)F)cc1[N+](=O)[O-]`, the Potency result is “inactive” and the cell number change worked out at 2.05%.
Turning to `CC(=O)c1cccc(NC(=O)c2cc(C)no2)c1`, the Potency result was “inactive” and the cell number change was 5.99%.
The matching figures for `CN(C1CCCC1)C1CCN(C(=O)CNC(=O)/C=C/c2cccc(C(F)(F)F)c2)CC1`: “inactive” and 8.56%.
For `COc1ccc(CCNC(=O)c2ccc3c(c2)NC(=O)C(C(C)C)N3)cc1OC` (stereo not drawn) the same measures were “inactive” and -27%.
The matching figures for `COc1ccc(NC(=O)C2=CC(c3ccc(C)cc3)=NS(=O)(=O)N2C)cc1OC`: “inactive” and -8.07%.
Consider `NC(=O)Cn1nc([N+](=O)[O-])nc1Oc1ccc(Br)cc1`, for which the Potency entry was “inactive” and the cell number change amounted to -1.14%.
The matching figures for `CCC(=O)Nc1nn(C)c2nc3c(C)cccc3cc12`: “inactive” and -9.14%.
The matching figures for `O=C(O)c1cc(=O)c2cc(Cl)ccc2o1`: 23.1 µM (active) and -8.2%.
For `O=C(Nc1nc2ccccc2[nH]1)c1ccc(OC(F)F)cc1` the same measures were “inactive” and -15.1%.
Turning to `COCCn1c(SCC(=O)NNC(=O)c2ccccc2)nc2ccccc2c1=O`, the Potency entry is “inactive” and the cell number change was determined as 22%.
Turning to `O=C(O)C1CCCN(S(=O)(=O)c2ccc(-c3ccc(=O)[nH]n3)s2)C1` (stereo not drawn), the Potency entry is “inactive” and the cell number change worked out at -7.22%.
For `O=C(N/N=C/c1cccnc1)c1ccc(NC(=O)c2ccc(Cl)cc2)cc1` the same measures were 0.13 µM (active) and 0.451%.
For `CS(=O)(=O)N1CCC(C(=O)Nc2ccc(Cl)c(C(F)(F)F)c2)CC1`, the Potency entry is “inactive” and the cell number change came out at -15.8%.
On to `COc1ccc(CCNC(=O)C2CCN(C(=O)c3ccc(OC)c(OC)c3)CC2)cc1`, for which the Potency result is “inactive”.
Turning to `O=C(CN1C(=O)CCS(=O)(=O)c2ccccc21)NCc1ccc2c(c1)OCO2`, the Potency entry was “inactive” and the cell number change is -18.6%.
In the case of `CCOc1ccc(NC(=O)CCC(=O)NNC(=O)c2ccc(Br)o2)cc1`, the Potency was 6.51 µM (active) and the cell number change was 5.86%.
The matching figures for `Cc1ccc(-c2nn(-c3ccccc3)c3[nH]c(=O)c(CNCCN(C)C)cc23)cc1`: “inactive” and -8.5%.
For `CCCCNC(=S)N/N=C/c1sccc1C` the same measures were “inactive” and -1.93%.
For `O=C(O)c1cc(N=Nc2c(O)ccc3ccccc23)cc(C(=O)O)c1` the same measures were “inactive” and 0.308%.
With `O=C(O)C(C(O)c1ccc([N+](=O)[O-])cc1)[n+]1ccccc1` (stereo not drawn), the Potency result is “inactive” and the cell number change came out at 27.3%.
The matching figures for `O=C(NC(C(=O)c1ccccc1)n1cnccc1=O)c1ccccc1` (stereo not drawn): “inactive” and -10.1%.

Values taken from PubChem BioAssay AID2685 (National Center for Advancing Translational Sciences (NCATS), 2010).
